Screening results (PubChem BioAssay)
Sampled rows, rich in hits. Any-hit rate of the full collection: about 4.1%.
BoNT-F LC inh = inhibitors of Botulinum neurotoxin F light chain protease; Multiplex microsphere protease cleavage assay, flow cytometry; inhibition, % at 10 µM; actives 0.22% (n = 360,000); in the data active = inhibition above about 35%, passing the limit was not always enough; inconclusive = no clear call, values can overlap the other calls; note: plate controls were buffer without enzyme for full effect and enzyme alone for no effect
VHR inh abs = inhibitors of human VHR1 phosphatase (DUSP3). P51452. recombinant VHR phosphatase, pNPP absorbance. inhibition, % at 13.3 µM. actives 0.52% (n = 290,000). AID 1654; in the data active = inhibition above about 50%
Target sequence (P51452 whole entry, looked up): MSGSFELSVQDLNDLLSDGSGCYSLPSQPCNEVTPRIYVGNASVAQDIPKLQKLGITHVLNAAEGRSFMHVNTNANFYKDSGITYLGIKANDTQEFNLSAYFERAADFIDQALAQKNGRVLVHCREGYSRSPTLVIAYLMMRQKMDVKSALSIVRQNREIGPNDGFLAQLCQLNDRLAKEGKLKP
BoNT A protease = inhibitors of Botulinum neurotoxin A light chain protease | actives 0.17% (n = 360,000) | AID 588499 | inhibition, % at 10 µM | multiplex microsphere protease substrate cleavage, flow cytometry; note: plate controls were buffer without enzyme for full effect and enzyme alone for no effect
Bead autofluor = flagged as autofluorescent in microsphere protease counterscreen | compound autofluorescence counterscreen, microsphere flow cytometry; active compounds read high | fluorescence intensity (test concentration not listed) | actives 3.1% (n = 360,000) | AID 624483; in the data active = fluorescence intensity above about 16000; inconclusive = no clear call, values can overlap the other calls
Anthrax LF inh2 = anthrax lethal factor protease inhibition; P15917; multiplex microsphere protease cleavage assay, LF; inhibition, % at 10 µM; actives 0.12% (n = 360,000); AID 588501; note: plate controls were buffer without enzyme for full effect and enzyme alone for no effect
MazEF act = MazEF (E. coli) toxin RNase activation; activation, % at 20 µM; FAM/BHQ RNA-DNA oligo cleavage fluorescence, 5 h; P0AE70; actives 0.32% (n = 350,000); in the data active = activation above about 50%
Target sequence (P0AE70 whole entry, looked up): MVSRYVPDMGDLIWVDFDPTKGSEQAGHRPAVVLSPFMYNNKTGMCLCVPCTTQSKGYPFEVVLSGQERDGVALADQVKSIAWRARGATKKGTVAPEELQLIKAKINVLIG
Active calls of the source: *; u = inconclusive; x = not tested or not shown; + = active, no number; ! = not active in a repeat. Cut-off read from the data, not from the text of the source, unless noted: active = inhibition above about 30%; inconclusive = no clear call, values can overlap the other calls; inactive = below that.

SMILES | BoNT-F LC inh | VHR inh abs | BoNT A protease | Bead autofluor | Anthrax LF inh2 | MazEF act
CCNC(=O)n1nccc1C(C)Oc1ccccc1 (configuration not stated) | -4 | 41 | 0 | 21929* | -10 | 9
COCCN1CCc2c(C)nc3c(-c4ccc(OC)c(OC)c4)cnn3c21 | 2 | 4 | 1 | 9041 | -11 | 7
C=CCn1cc(/C=C/c2cc[n+](C)cc2)c2ccccc21 | 6 | 18 | -1 | 5216 | -12 | 70*
COc1cc2c(cc1OC)CN(C(=O)C1(c3ccccc3)CC1)CC2 | 3 | -1 | u | 19639* | 0 | -4
CC1(C(=O)NCC2CC2)Cc2c(-c3cccc(C(F)(F)F)c3)ccnc2O1 (configuration not stated) | -3 | x | 0 | 4237 | 0 | x
COc1cc2c(cc1OC)CN(S(=O)(=O)/C=C/c1ccccc1)CC2 | 40* | -2 | 0 | 3399 | 4 | 9
CC1CCCCN1CCCNC(=O)CN1C(=O)CSc2ccc(S(=O)(=O)N3CCOCC3)cc21 (configuration not stated) | 13 | 50* | 0 | 5511 | 0 | 8
O=C(O)CC(c1cccc(O)c1)N1Cc2ccccc2C1=O (configuration not stated) | -2 | x | 2 | 3744 | 9 | 11
CCOC(=O)c1ccc(Oc2nc(NC)nc(SC)n2)cc1 | -11 | 18 | -1 | 9020 | -1 | 8
COC(=O)Cn1cc(/C=C2\C(=O)NC(=O)N(c3ccc(OC)cc3)C2=O)c2ccccc21 | 20 | 32 | -1 | 4705 | 4 | 111*
CN(C)c1ccnc(Oc2ccccc2)c1C#N | -1 | 3 | 1 | 10130 | 1 | -7
COc1ccc(C)cc1NC(=O)CSc1nnc(CC(=O)Nc2cccc(C(F)(F)F)c2)n1C | -5 | -25 | 0 | 7882 | -2 | 5
COc1ccc(NC(=O)c2csc3c2CCCC3)cc1 | -3 | 0 | -1 | 23873* | -2 | 5
c1ccc(CNc2ncnc3ccccc23)cc1 | 8 | -18 | 6 | 20097*! | -2 | 5
CCN(CC)CCNc1ccnc2cc(Cl)ccc12 | 0 | 13 | 0 | 20811* | 0 | 5
O=C(c1cnc2ccccn2c1=O)N1CCCc2ccccc21 | 10 | 0 | 9 | 17332* | -6 | -4
C[C@@H]1CN([C@@H](C)CO)C(=O)CCCn2nncc2CO[C@H]1CN(C)S(=O)(=O)c1ccc(C#N)cc1 | 4 | x | 0 | 3109 | 1 | 0
CCOC(=O)CN1C(=O)C(CC)Oc2ccc(Cl)cc21 (configuration not stated) | -5 | 18 | -4 | 21455* | -1 | -3
Cc1ccc(S(=O)(=O)c2cc3c(=O)n4ccccc4nc3n(Cc3ccco3)c2=N)cc1 | 5 | 6 | u | 20456* | 3 | -32
O=C(c1cccc(S(=O)(=O)N2CCOCC2)c1)N1CCCCCC1 | -2 | -4 | -2 | 23147* | 2 | -4
CSc1nnc(N2C(=O)C(O)=C(C(=O)c3ccco3)C2c2ccccc2F)s1 (configuration not stated) | -4 | 12 | 0 | 4375 | -4 | 21
COc1ccc(CNC(=O)C(C#N)c2nc3ccccc3nc2N2CCCC2)cc1 (configuration not stated) | -4 | 19 | 1 | 2682 | 3 | +
Cc1ccc(NC(=O)Cn2cccc2)c(Br)c1 | -2 | 26 | -1 | 23334* | -2 | 9
COc1ccc(OC)c(/C=C2\NC(=O)NC2=O)c1 | u | -4 | 23 | 6990 | 131* | 0
CN(CCc1cnn(C)c1)Cc1cn(C)nc1-c1ccc2c(c1)OCCO2 | 0 | 52* | 0 | 2560 | -3 | 4
SMILES | BoNT-F LC inh | VHR inh abs | BoNT A protease | Bead autofluor | Anthrax LF inh2 | MazEF act
Cc1ccc(S(=O)(=O)NN)c(C)c1N1CCCC1=O | 3 | 29 | 0 | 4740 | -8 | 165*
CCCCCOC(=O)C1C(c2ccccc2)C(C(=O)O)C1c1ccccc1 (configuration not stated) | -1 | 24 | 0 | 2668 | 2 | -7
Oc1ccccc1-c1nc(NCc2ccccc2)c2ccccc2n1 | -16 | x | -1 | 3098 | -6 | 63*
O=C(c1cccc(Br)c1)N1CCN(C(=O)N2CCCCC2)CC1 | -20 | -8 | -2 | 9790 | 0 | 3
O=C(NC(=S)N1CCCCC1c1cccnc1)c1ccc(Br)cc1 (configuration not stated) | -2 | 32 | -2 | 4806 | -1 | 4
COc1cccc(NC(=O)CSCC(=O)Nc2ccccc2)c1 | 3 | 22 | 1 | 2668 | -2 | 10
COc1cccc(CN2CCN(c3cccc(C(F)(F)F)c3)CC2)c1OC | -5 | 4 | -1 | 16287* | -5 | -8
Cc1ccc(C(=O)O/N=C(\N)c2cccc([N+](=O)[O-])c2)cc1 | -2 | -1 | -1 | 19951* | -1 | -2
Cc1noc(C)c1COc1ccc(C(=O)OCC(=O)Nc2cccc(S(=O)(=O)N3CCOCC3)c2)cc1 | 0 | 3 | 0 | 2564 | 1 | -2
Cc1nc(-c2ccc(F)cc2)c(CC(=O)N2CCN(S(=O)(=O)c3cccc([N+](=O)[O-])c3)CC2)s1 | 20 | x | 13 | u | 7 | -21
O=C(N/N=C/c1c[nH]c2ccccc12)c1ccccc1Cl | u | 57* | 3 | 3795 | 9 | 5
CC(C)c1[nH]c(=O)c(C#N)c2c1COC(C)(C)C2 | -3 | -8 | -4 | 21618* | -1 | 1
Cc1ccc(NC(=O)C(C)N2C(=O)C3C4CC(C(Br)C4Br)C3C2=O)cc1 (configuration not stated) | -3 | 27 | -1 | 22632* | -2 | 6
COc1cc2c(cc1OC)C1(NCC2)C(=O)Nc2ccccc21 (configuration not stated) | -5 | 15 | -2 | 16750* | 0 | -13
O=C(CSc1ccccc1)Nc1ccc(-c2nc3ccccc3[nH]2)cc1 | -3 | 9 | 0 | 2366 | -2 | 25
CN(c1ccc(C(=O)N2CCN(Cc3ccc4c(c3)OCO4)CC2)cc1)S(=O)(=O)c1ccccc1 | 1 | 13 | -1 | 23288* | -3 | 5
OCCN(CC(O)Cn1ccc2ccccc21)CC(O)Cn1ccc2ccccc21 (configuration not stated) | x | 51* | x | x | x | -4
C=CCn1c(NCc2ccccc2O)nc2ccccc21 | u | 7 | 0 | 2781 | -14 | 6
COc1ccc(-c2nc3ccccn3c2Cl)cc1 | 1 | 32 | -1 | 3253 | 2 | -3
